# Source: PubChem BioAssay
# Shown are actives, neighbours in structure and some others; about 1.1% of the full set was active somewhere.
# gsp antag: antagonizes gsp, the McCune-Albright syndrome mutation; gsp-mutant cells, cAMP HTRF, 30 min; Potency, µM (highest dose often 76.9 µM), most hits filed as inhibitors; actives 0.4% (n = 340,000); AID 624288; calls by dose curve; cell line not stated here;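 also: intracellular cAMP measured with PDE inhibitor Ro 20-1724 present during compound exposure; nearly all actives have a fitted effect of over 65% in size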
#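 Measurement of cellular cAMP by homogeneous time-resolved fluorescence following a 30 min compound exposure at 37C. The PDE inhibitor […] was present throughout; the assay buffer was DPBS with 0.05% BSA and 0.005% Tween 20.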
# Tb PFK inh-1: inhibitors of T. brucei phosphofructokinase. O15648. T. brucei PFK, ADP-Glo luminescence. Potency, µM (doses to about 57.5 µM), actives largely listed as inhibitors. actives 0.17% (n = 330,000). AID 485367; also: nearly all actives have a fitted effect of over 60% in size
#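 In TEA buffer at pH 8.0 with 5 mM MgCl2, enzyme (1.25 nM) converted F6P (0.5 mM) and ATP (0.1 mM) for 45 min at room temperature. ADP product was read by luciferase luminescence.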
# RXFP1 ag: activates the human relaxin receptor RXFP1 | AID 2676 | HEK293T-RXFP1 cAMP TR-FRET, 30 min; response scale: percent of porcine relaxin response, buffer zero | Potency, µM (titrated, usually from 57.5 µM), hits mostly activators | actives 0.3% (n = 370,000) | Q9HBX9; also: nearly all actives have a fitted effect of over 60% in size
# Target sequence (Q9HBX9 whole entry, looked up): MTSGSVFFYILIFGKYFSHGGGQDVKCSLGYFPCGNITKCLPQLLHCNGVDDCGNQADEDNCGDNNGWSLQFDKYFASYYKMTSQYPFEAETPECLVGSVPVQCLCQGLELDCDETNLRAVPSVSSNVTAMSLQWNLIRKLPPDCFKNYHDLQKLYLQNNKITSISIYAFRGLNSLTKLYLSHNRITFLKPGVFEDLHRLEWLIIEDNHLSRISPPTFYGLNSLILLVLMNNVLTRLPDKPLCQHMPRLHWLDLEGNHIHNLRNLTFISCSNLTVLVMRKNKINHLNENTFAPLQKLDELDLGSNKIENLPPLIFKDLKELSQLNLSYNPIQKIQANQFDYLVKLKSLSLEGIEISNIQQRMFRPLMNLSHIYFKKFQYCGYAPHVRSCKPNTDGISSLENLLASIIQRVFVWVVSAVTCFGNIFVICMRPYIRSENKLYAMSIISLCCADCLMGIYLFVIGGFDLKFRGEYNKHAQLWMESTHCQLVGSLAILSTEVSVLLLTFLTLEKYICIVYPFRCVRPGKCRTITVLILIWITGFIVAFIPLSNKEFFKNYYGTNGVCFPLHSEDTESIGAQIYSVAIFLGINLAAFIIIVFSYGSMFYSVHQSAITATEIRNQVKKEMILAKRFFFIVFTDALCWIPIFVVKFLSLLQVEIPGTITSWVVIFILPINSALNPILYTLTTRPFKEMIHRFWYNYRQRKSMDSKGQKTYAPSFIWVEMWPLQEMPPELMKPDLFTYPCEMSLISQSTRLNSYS
#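 Agonist response is measured as cAMP accumulation in an RXFP1-transfected HEK293T line under PDE4 inhibition. Values are scaled between buffer-only and 29 nM porcine relaxin, and EC50s come from standard Hill equation fits.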
# p53 reactivator: re-activators of mutant p53 | H1299 p53-A138V BP100-luciferase reporter, luminescence, 24 h | Potency, µM (doses to about 92.2 µM), hits mostly activators | actives 0.063% (n = 320,000) | AID 504706; also: nearly all actives have a fitted effect of over 45% in size
#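 p53-null H1299 cells stably carrying temperature-sensitive p53-A138V and a BP100-luciferase reporter were pinned with compounds (4-point, 1:5 series) and held 24 hrs at 37 deg C. Luminescence was read 10 min after detection reagent.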
# gsp ag: agonists of gsp mutant (McCune-Albright syndrome) | Potency, µM (top dose mostly 76.9 µM), most hits filed as activators | actives 0.13% (n = 340,000) | gsp mutant cells, cAMP HTRF, 30 min | AID 624287; active = well fitted activation curve with a large enough effect; inconclusive = small, poorly fitted or top-dose-only effect, or another doubt; inactive = no such curve, though single readings can be large or run the other way; cell line not stated here;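 also: phosphodiesterase inhibitor Ro 20-1724 added with compounds to block cAMP breakdown; nearly all actives have a fitted effect of over 60% in size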
#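 Cells in DMEM/10% FBS with G418 were pretreated with compounds in DMSO plus […] (300 uM stock) for 30 min at 37C. cAMP was measured by HTRF (cAMP-d2 plus anti-cAMP antibody-K) after 30 min at room temperature.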
# RXFP1 antagonist: RXFP1 (human) relaxin receptor antagonism | HEK293-RXFP1, relaxin-stimulated cAMP HTRF, 30 min; active compounds read low | activity change, negative = inhibition, % at 57.5 µM | actives 0.59% (n = 350,000) | AID 1259400;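 active = activity change of -60% or lower, but not beyond a set lower limit; inconclusive = change between -60% and -40%, or beyond the set limit; inactive = change above -40%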
# TbPFK ATP: inhibits T. brucei PFK measured by ATP depletion | shares compounds with Tb PFK inh-1 | Tb PFK enzyme, ATP depletion, Kinase-Glo Plus luminescence | Potency, µM (titrated, usually from 57.5 µM) | actives 47% (n = 1,100); calls by dose curve; also: nearly all actives have a fitted effect of over 60% in size
# Tb PFK inh-2: T. brucei PFK enzyme inhibition, hit validation; shares compounds with Tb PFK inh-1; purified T. brucei PFK, ADP-Glo luminescence, 45 min; Potency, µM (top dose mostly 57.5 µM), actives largely listed as inhibitors; actives 41% (n = 1,100); AID 504637; also: nearly all actives have a fitted effect of over 60% in size
# Numbers stand for hits; n = inactive; u = inconclusive; x = no result given; [ ] = remark or other dose. Unless noted, calls follow the shape of the dose curve; as a rule, active = well fitted curve in the direction sought with a large enough effect; inconclusive = small, poorly fitted or top-dose-only effect, or another doubt; inactive = no such curve, though single readings can be large; an effect the other way counts as inactive or inconclusive.
SMILES,gsp antag,Tb PFK inh-1,RXFP1 ag,p53 reactivator,gsp ag,RXFP1 antagonist,TbPFK ATP,Tb PFK inh-2
Cc1ccc(C(C)C)c(OCC(=O)N2CCN(Cc3nc4cc([N+](=O)[O-])ccc4n3C)CC2)c1,n,n,n,n,n,n,x,x
O=C1OC(c2cccs2)=N/C1=C/c1ccc(-c2cccc(C(=O)O)c2)o1,n,u,n,n,n,n,u,u
CN(C)C1(c2nnnn2CCOC(=O)Nc2ccc(Cl)cc2)CCCCC1,n,n,n,n,n,n,x,x
COc1cc(C=NNC(=O)c2ccc(NS(=O)(=O)c3cccs3)cc2)cc(Br)c1O,u,u,x,n,n,n,n,u
O=c1[nH]c(=S)n(C2CC2)c(O)c1C=NCCN1CCOCC1,n,n,n,n,n[15.4 µM],n,x,x
CN1CC[C@]2(c3cccc(O)c3)Cc3nc4ccccc4cc3C[C@H]2C1,x,n,n,x,x,x,x,x
O=C(Nc1ccc(Br)cc1C(=O)c1ccccc1)c1ccccc1,x,x,n,x,x,n,x,x
Cc1cc(Cl)ccc1OCCCC(=O)NCc1cccs1,n,n,n,n,n,x,x,x
O=C1CC(=O)N(Cc2ccco2)C(=S)N1,n,21.3µM,n,n,n,n,23.9µM,u
COc1cc(-c2cc(=O)c3c(O)c(OC)c(OC)c(O)c3o2)ccc1O,n,u,n,n,x,x,6µM,9.5µM
CC1(C)OC(c2ccccc2)=C/C(=C/C=C2C(=O)NC(=S)NC2=O)O1,n,u,n,n,n,n,x,x
Clc1ccc(CSC2=NCCCN2)cc1Cl,n,5.36µM,n,n,n,n,10.7µM,21.3µM
CN1CC[C@]23c4c5ccc(OC6OC(C(=O)O)[C@@H](O)C(O)[C@H]6O)c4OC2C(O)C=CC3[C@H]1C5 (stereo not given in full),n,n,x,n,x,x,x,x
S=C1CCSc2ccc(Cl)cc2N1,n,u,n,n,n[15.4 µM],n,u,u
O=S(=O)(Nc1ccccc1F)c1cccc(NC(=S)NCCN2CCOCC2)c1,n,7.57µM,x,n,n,n,2.39µM,3.79µM
CC(=C\C(=O)O)/C(=C\c1cccc2ccccc12)C(=O)O,n,u,n,n,n[15.4 µM],n,n,n
c1cc(SSc2ccncc2)ccn1,n,24µM,n,n,n,n,17µM,u
O=C(NCCc1ccc(F)cc1)Nc1ccc([N+](=O)[O-])cc1,n,u,n,n,u,n,u,u
CCOc1cc(/C=C\[N+](=O)[O-])ccc1OCC(=O)Nc1ccccc1C,n,u,n,n,u,n,n,u
O=C(O)CCN1C(=O)c2ccc(NC(=O)CSc3ccc(Cl)cc3)cc2C1=O,n,u,n,x,n,n,u,u
O=C(/C=C/c1ccccc1)Nc1cccc(S(=O)(=O)Nc2ccccc2F)c1,n,6.75µM,n,n,n,n,4.26µM,6.01µM
CN1C[C@H]2CON(C)[C@H]2C[C@H]1c1cccc(Br)c1,n,x,x,x,x,x,x,x
O=c1[nH]c(=O)n(Cc2ccccc2)c(O)c1C=NCCN1CCNCC1,n,n,n,n,n,n,x,x
CCOC(=O)N(C)OC(=O)Nc1ccc(Cl)c(Cl)c1,n,1.51µM,n,n,n,n,23.9µM,u
Nc1nc2ccccc2n1Cc1ccc(Cl)c(Cl)c1,n,u,n,n,n,n,13.5µM,u
SMILES,gsp antag,Tb PFK inh-1,RXFP1 ag,p53 reactivator,gsp ag,RXFP1 antagonist,TbPFK ATP,Tb PFK inh-2
C=C(C)C(=O)Nc1cccc(C2=NOC3(C2)C[C@@H](C(N)=O)N(C(=O)/C=C/C=C/C)C3)c1 (stereo not given in full),n,3.79µM,n,n,x,x,0.135µM,0.19µM
O=C(O)CCCNc1ccc(S(=O)(=O)Nc2ccccc2C(=O)O)cc1C(=O)O,n,u,n,n,n,n,n,u
CNCC1(c2ccccc2)CCCC1,n,n,n,n,n,n,x,x
CCC1(CC)C(=O)N(Cc2ccccc2)C(=O)N(Cc2ccccc2)C1=O,n,n,n,n,n,n,x,x
NS(=O)(=O)c1ccc(NC(=S)Nc2cc(Cl)c(Cl)cc2Cl)cc1,n,u,n,n,n,n,27µM,u
C=C(C)C(=O)Nc1cccc(C2=NOC3(C2)C[C@@H](C(N)=O)N(C(=O)CC(c2ccccc2)c2ccccc2)C3)c1 (stereo not given in full),n,30.1µM,n,n,x,x,1.51µM,u
Cc1cc(C)nc(/N=C(\N)c2c(O)[nH]c(=O)[nH]c2=O)n1,n,u,n,u,n,n,u,n
Cc1cc(N(CCCl)CCCl)ccc1C=Cc1ccncn1,n,x,x,x,u,n,x,x
CCN(CC)S(=O)(=O)c1cc([N+](=O)[O-])ccc1NNC(=O)Nc1ccc(Cl)c(Cl)c1,u,u,n,n,n,n,n,n
Cc1nc2ccccc2c(=O)n1-c1ccc(Br)cn1,n,n,n,n,n[15.4 µM],n,x,x
CC1(C)C(C(=O)NCc2ccco2)C1(C)C,n,n,n,n,u,n,x,x
C=C(C)C(=O)Nc1cccc(C2=NOC3(C2)C[C@H](C(N)=O)N(C(=O)c2ccccc2C(=O)c2ccccc2)C3)c1 (stereo not given in full),n,10.7µM,n,n,n,x,0.675µM,0.849µM
CN1C(=O)C(=Cc2cc([N+](=O)[O-])ccc2N2CCCCC2)C(=O)N(C)C1=O,n,n,n,n,n[15.4 µM],n,x,x
O=C(Cc1ccccc1)OCC(=O)N1CCN(S(=O)(=O)c2ccc(Cl)cc2)CC1,n,n,n,n,n[15.4 µM],n,x,x
COc1ccc(N=C(C)c2c(O)[nH]c(=O)[nH]c2=O)cc1,n,n,n,x,n,n,x,x
O=C(NNc1ccc([N+](=O)[O-])cc1)Nc1ccccc1,n,u,n,x,n,n,19µM,u
CC1CCCCN1C(=O)Cn1cc(C=C2C(=O)N(C)C(=O)N(C)C2=O)c2ccccc21 (stereo not given),n,n,n,n,n,n,x,x
CCCCCCN1CCN(c2ccc(Cl)cc2)CC1,n,n,n,n,n,n,x,x
O=C(NNc1ccccc1[N+](=O)[O-])Nc1ccc(Cl)c(Cl)c1,n,12µM,n,u,n[15.4 µM],n,u,n
O=C(c1ccc2c(c1)OCO2)C1CCCN(Cc2ccc(F)c(F)c2)C1 (stereo not given),n,n,n,n,n,n,x,x
COc1cccc(CCNCc2cccc(C(F)(F)F)c2)c1,n,u,n,n,n[15.4 µM],n,x,x
NS(=O)(=O)c1ccc(NC(=O)Nc2ccc(Cl)cc2)cc1,n,12µM,n,n,n,n,6µM,11µM
CC(=O)Nc1cccc([As](=O)(c2cccc(NC(C)=O)c2)c2cccc(NC(C)=O)c2)c1,n,n,n,n,n,n,x,x
C/C=C/C=C/C(=O)N1CC2(CC(c3cccc(NC(=O)CCCCC)c3)=NO2)C[C@H]1C(N)=O (stereo not given in full),n,u,n,n,x,x,u,u
COc1cccc(CNc2ccc(F)c(Cl)c2)c1,n,23.9µM,n,n,n,n,10.7µM,16.9µM
CCCCC(=O)N/N=C/c1c(O)n(-c2cccc3ccccc23)c(=O)[nH]c1=O,n,n,n,n,n,n,x,x
